The results in this text go back to PubChem BioAssay (NCATS).

Inconclusive results are not listed. The source made the active and inactive calls. Calls follow the shape of the dose curve; as a rule, active = well fitted cell-killing curve with a large enough effect; inconclusive = small, poorly fitted or top-dose-only effect, or effect the other way; inactive = no such curve, though single readings can be large or run the other way.
Potency is read from the fitted curve at half-maximal effect.

The assay can be described thus: qHTS of pediatric cancer cell lines to identify multiple opportunities for drug repurposing: Confirmatory screen for Saos-2 cells (AID 1347127). Also: nearly all actives have a fitted effect of over 60% in size. Conditions: Saos-2 osteosarcoma cell viability; series mostly up to 45.9 µM. In short, it runs like this:
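Cells (500-1,000/well) rested 5 h, then received compounds for 48 h; metabolically active cells were measured by CellTiter-Glo luminescence. Final concentrations spanned up to 46 µM (MIPE, 11-point) or 0.59 nM-46 µM (NPC, 8-point) in primary screens, 11-point in follow-ups.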
(qHTS replaces the single test concentration by a dilution series.)
Turning to `C[C@@]12OC(=O)[C@]1([C@@H](O)[C@@H]1C=CCCC1)NC(=O)[C@H]2CCCl`, the Potency was 1170 nM (active).

As to `O=C(O)CCCOc1ccc(Cl)cc1Cl`, the Potency result is “inactive”. In the case of `C[C@@H]1O[C@@H](O[C@@H]2C=C3CC[C@@H]4[C@@H](CC[C@]5(C)[C@H](c6ccc(=O)oc6)CC[C@@]45O)[C@@]3(C)CC2)[C@H](O)[C@H](O)[C@H]1O`, the Potency was 185 nM (active). The figure for `C[C@@H]1CC[C@@]2(OC1)O[C@H]1C[C@H]3[C@@H]4CC=C5C[C@@H](O[C@@H]6O[C@H](CO)[C@@H](O[C@@H]7O[C@@H](C)[C@H](O)[C@@H](O)[C@@H]7O)[C@H](O)[C@@H]6O[C@@H]6O[C@@H](C)[C@H](O)[C@@H](O)[C@@H]6O)CC[C@]5(C)[C@@H]4CC[C@]3(C)[C@@H]1[C@H]2C` is 5220 nM (active); for `CC=C(C)C(=O)N[C@@H](c1ccccc1)[C@@H](O)C(=O)O[C@H]1C[C@@]2(O)[C@@H](OC(=O)c3ccccc3)[C@@H]3[C@]4(OC(C)=O)CO[C@@H]4C[C@H](O)[C@@]3(C)C(=O)[C@H](OC(C)=O)C(=C1C)C2(C)C` it is 41.4 nM (active); for `CC(C)[C@]12O[C@@H]1[C@@H]1O[C@]13[C@]1(O[C@H]1C[C@@H]1C4=C(CC[C@@]13C)C(=O)OC4)[C@H]2O` it is 46.5 nM (active).

As to `CCC(=O)OC1CCC2C3CCC4=CC(=O)CC[C@@]4(C)C3CC[C@]12C` (some centres undefined), the Potency entry is “inactive”. `Cc1[nH]nc2ccc(-c3cncc(OC[C@@H](N)Cc4c[nH]c5ccccc45)c3)cc12`: the Potency is 2610 nM (active).

`CC(=Cc1csc(C)n1)[C@@H]1C[C@H]2O[C@@H]2CCC[C@H](C)[C@@H](O)[C@@H](C)C(=O)C(C)(C)[C@@H](O)CC(=O)O1`: the Potency was 29.3 nM (active).
